Experimental findings from PubChem BioAssay are described below.

Test [1] in a line: stimulators of insulin release from INS-1E, primary screen, cell-based, 5 mM glucose, NPC library (AID 1117329;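 active means compound raises insulin release from rat beta cells at 5 mM glucose, no numeric limit stated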; further: reference of the scale not given here). The note with it: rat INS-1E insulin secretion, at 10 µM, active compounds read high.
Test [2] can be described thus: growth inhibition of GSK3B-pretreated HCT116 cells – cell-based, CellTiter-Glo, 0.2 to 20 µM (AID 1117336;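 active means compounds lowering colon cancer cell viability after pretreatment blocking the GSK3B kinase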). The note with it: HCT116 viability after GSK3B inhibitor, at 20 µM, active compounds read high. A general note: In ATP-based viability assays light output follows the ATP content of the culture.
The nature of test [3]: inhibition of endothelial tube formation, primary screen, imaging, VEGF stimulated, CD31 staining, tube area, NPC library (AID 1117340;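 active means compound that reduces growth-factor-driven endothelial tube area in a mixed cell culture, no cutoff stated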). Particulars: VEGF-stimulated ADSC/ECFC co-culture, at 10 µM, active compounds read high.
Test [4] in a line: GLP1 release stimulators, primary, NCI-H716, NPC library (AID 1117341;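 active means compound raises GLP1 secretion from the human gut endocrine cells, with no numeric limit stated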; further: reference of the scale not given here). Particulars: NCI-H716 cells, at 10 µM, active compounds read high.
The nature of test [5]: HCT116 colon cancer cell growth inhibition, primary screen, CellTiter-Glo luminescence, NPC library (AID 1117342). Particulars: at 20 µM (top of the series).
A short description of test [6]: reduced SW480 viability measured with CellTiter-Glo, NPC library, primary (AID 1117343;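 active means compounds that lower viability of the colon cancer cells in the luminescence readout, with no numeric limit stated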). The note with it: CellTiter-Glo luminescence; at 20 µM (top of the series).
A short description of test [7]: NPC library primary testing for decreased DLD-1 cell viability via CellTiter-Glo (AID 1117346;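 active means compounds that lower survival of DLD-1 colon cancer cells in the luminescence readout, no cutoff given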). Particulars: DLD-1 viability, CellTiter-Glo luminescence; at 20 µM (top of the series).

A number with no mark means an inactive call. Active and inactive are the calls of the source.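 How the source made its calls, unless noted: active means compounds that lower survival of HCT116 colon cancer cells in the luminescence readout, no numeric limit stated; inactive means the rest.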

For `CN1CCN2c3ccccc3Cc3ccccc3C2C1` (stereo unspecified), the insulin secretion stimulation in test [1] is 43.4% (active). In test [2], the viability decrease was 6.5%. Moreover, the tube area decrease in test [3] is 26.3%. For the same molecule, the GLP1 secretion stimulation in test [4] was 3.1%. Moreover, in test [5], the inhibition of viability was 20.5%. Further, the results for the viability decrease (inhibition) in test [6] and in test [7] were 76% (active) and 6.6%, respectively.

On to `O=C1c2cccc3c2[C@H](CCC3)CN1[C@@H]1CN2CCC1CC2`, for which the insulin secretion stimulation in test [1] is 2.7%. For the same molecule, the viability decrease in test [2] is 19.7%. The tube area decrease in test [3] is -6.9%. Further, in test [4], the GLP1 secretion stimulation is -4.5%. Besides, the inhibition of viability in test [5] is 42%. In addition, the viability decrease (inhibition) in test [6] is 31%; in test [7], 29.6%.

Regarding `O=c1c(-c2ccccc2)c1-c1ccccc1`, in test [1], the insulin secretion stimulation is 0.3%. Moreover, the viability decrease in test [2] was 41.9%. Moreover, in test [3], the tube area decrease is 103% (active). In test [4], the GLP1 secretion stimulation is -2.9%. Further, the inhibition of viability in test [5] was 64.4% (active). The figures for the viability decrease (inhibition) in test [6] and in test [7] were 106% (active) and 64.3% (active), respectively.

Turning to `C#C[C@]1(O)CC[C@H]2[C@@H]3[C@H](C)CC4=C(CCC(=O)C4)[C@H]3CC[C@@]21C`, the insulin secretion stimulation in test [1] was -2.8%. Moreover, in test [2], the viability decrease was 45.5%. Further, the tube area decrease in test [3] is -5.2%. In addition, the GLP1 secretion stimulation in test [4] was 4.4%. In test [5], the inhibition of viability is -14.3%. Further, the values for the viability decrease (inhibition) in test [6] and in test [7] were 109% (active) and 79.8% (active), respectively.

For `CCOC(=O)O[C@]1(C(=O)OCCl)CC[C@H]2[C@@H]3CCC4=CC(=O)C=C[C@]4(C)[C@H]3[C@@H](O)C[C@@]21C`, the insulin secretion stimulation in test [1] was 7%. Besides, the viability decrease in test [2] was 12.3%. For the same molecule, in test [3], the tube area decrease was -0.4%. Further, the GLP1 secretion stimulation in test [4] was 0.9%. Moreover, in test [5], the inhibition of viability was 3.1%. The viability decrease (inhibition) was 0.5% in test [6] and 21.9% in test [7].

On to `COCCCOc1cc(C[C@@H](C[C@H](N)[C@@H](O)C[C@H](C(=O)NCC(C)(C)C(N)=O)C(C)C)C(C)C)ccc1OC`, for which the insulin secretion stimulation in test [1] is 0.9%. Further, the viability decrease in test [2] is -5.3%. Besides, in test [3], the tube area decrease was 19.9%. Moreover, in test [4], the GLP1 secretion stimulation was -4.7%. The inhibition of viability in test [5] was 19.7%. The viability decrease (inhibition) was 4.7% in test [6] and 12.1% in test [7].

Consider `CC1(C)S[C@@H]2[C@H](N=CN3CCCCCC3)C(=O)N2[C@H]1C(=O)O`, for which the insulin secretion stimulation in test [1] was -1.6%. Further, the viability decrease in test [2] was -5.75%. For the same molecule, the tube area decrease in test [3] is 4.4%. In addition, in test [4], the GLP1 secretion stimulation is -0.7%. Moreover, in test [5], the inhibition of viability was 15.1%. Besides, the viability decrease (inhibition) in test [6] is -20.4%; in test [7], -12.8%.

Consider `CC(C)(C)NC(=O)[C@H]1CC[C@H]2[C@@H]3CC[C@H]4NC(=O)C=C[C@]4(C)[C@H]3CC[C@]12C`, for which the insulin secretion stimulation in test [1] is 0.6%. Besides, the viability decrease in test [2] was 5.3%. The tube area decrease in test [3] was 8.2%. Further, in test [4], the GLP1 secretion stimulation was 6.1%. Also, the inhibition of viability in test [5] was 5.67%. The viability decrease (inhibition) in test [6] is 7.4%; in test [7], -4%.

Turning to `c1cnc(N2CCN(Cc3ccc4c(c3)OCO4)CC2)nc1`, in test [1], the insulin secretion stimulation was 1%. The viability decrease in test [2] is -13.4%. Also, in test [3], the tube area decrease was -4.5%. Also, the GLP1 secretion stimulation in test [4] was 10.3%. Moreover, in test [5], the inhibition of viability was 4.13%. Besides, the viability decrease (inhibition) was -7.2% in test [6] and -20% in test [7].

As for `Nc1nc(N)nc(-c2cc(Cl)ccc2Cl)n1`, the insulin secretion stimulation in test [1] was 2%. Also, the viability decrease in test [2] was 20.3%. Also, in test [3], the tube area decrease is -11.3%. The GLP1 secretion stimulation in test [4] is -1.2%. For the same molecule, the inhibition of viability in test [5] is -27.9%. Further, the results for the viability decrease (inhibition) in test [6] and in test [7] were -12.5% and -18.2%, respectively.

As to `NC1CCN(c2cccc(Cl)n2)CC1`, the insulin secretion stimulation in test [1] is -0.7%. For the same molecule, the viability decrease in test [2] is -6.2%. The tube area decrease in test [3] was 3.8%. Besides, in test [4], the GLP1 secretion stimulation was 3.8%. Moreover, the inhibition of viability in test [5] is 14.7%. Further, the viability decrease (inhibition) was 28.7% in test [6] and -9.7% in test [7].

Consider `CO[C@@H]1[C@@H](OC(N)=O)[C@@H](O)[C@H](Oc2ccc3c(O)c(NC(=O)c4ccc(O)c(CC=C(C)C)c4)c(=O)oc3c2C)OC1(C)C`, for which, in test [1], the insulin secretion stimulation is -0.3%. The viability decrease in test [2] was -78.9%. Further, the tube area decrease in test [3] was -1.9%. Further, the GLP1 secretion stimulation in test [4] is 0.7%. For the same molecule, in test [5], the inhibition of viability was -1.6%. Also, the viability decrease (inhibition) in test [6] was -22.2%; in test [7] it was -21.8%.

`CC(Cc1ccccc1)(NC(=O)CN)c1ccccc1` (stereo unspecified): the insulin secretion stimulation in test [1] was 2.2%. The viability decrease in test [2] is -5.9%. Besides, the tube area decrease in test [3] is -10.6%. For the same molecule, the GLP1 secretion stimulation in test [4] is 0.5%. The inhibition of viability in test [5] was 13.7%. Moreover, the figures for the viability decrease (inhibition) in test [6] and in test [7] were 17.1% and 19.6%, respectively.

`COC(=O)[C@H]1[C@H]2C[C@@H]3c4[nH]c5cc(OC)ccc5c4CCN3C[C@H]2C[C@@H](OC(=O)c2cc(OC)c(OC)c(OC)c2)[C@@H]1OC`: in test [1], the insulin secretion stimulation was -0.3%. In addition, the viability decrease in test [2] was 24.4%. In test [3], the tube area decrease is 22.8%. Besides, in test [4], the GLP1 secretion stimulation is 3.6%. The inhibition of viability in test [5] is 40.1%. For the same molecule, the figures for the viability decrease (inhibition) in test [6] and in test [7] were -42% and 10.4%, respectively.

Consider `CN(C)CC/C=C1/c2ccccc2COc2ccc(CC(=O)O)cc21`, for which the insulin secretion stimulation in test [1] was 1.85%. Further, the viability decrease in test [2] is -0.6%. Further, the tube area decrease in test [3] was 5.6%. For the same molecule, the GLP1 secretion stimulation in test [4] was -0.7%. The inhibition of viability in test [5] is 3.7%. Besides, the viability decrease (inhibition) in test [6] was -7.7%; in test [7], 7.1%.

Take `CC(=O)Oc1ccccc1C(=O)Nc1ncc([N+](=O)[O-])s1`: the insulin secretion stimulation in test [1] is -1.8%. In addition, in test [2], the viability decrease was 106% (active). In addition, in test [3], the tube area decrease was 110% (active). In addition, in test [4], the GLP1 secretion stimulation was 2.9%. Also, the inhibition of viability in test [5] was 107% (active). For the same molecule, the values for the viability decrease (inhibition) in test [6] and in test [7] were 120% (active) and 95.2% (active), respectively.

Turning to `Nc1ccn([C@H]2CC[C@@H](CO)O2)c(=O)n1`, the insulin secretion stimulation in test [1] was -0.3%. Also, in test [2], the viability decrease is 6.9%. In addition, the tube area decrease in test [3] was -2.2%. In addition, the GLP1 secretion stimulation in test [4] was 1.4%. In addition, the inhibition of viability in test [5] was -1.1%. In addition, the results for the viability decrease (inhibition) in test [6] and in test [7] were -0.9% and 8.55%, respectively.

Consider `Cc1ccnc2c1NC(=O)c1cccnc1N2C1CC1`, for which, in test [1], the insulin secretion stimulation was -1.6%. Further, the viability decrease in test [2] is -14.3%. Also, the tube area decrease in test [3] is -6.9%. The GLP1 secretion stimulation in test [4] was -2%. Besides, the inhibition of viability in test [5] was 6.5%. The viability decrease (inhibition) was -13.1% in test [6] and 13.6% in test [7].
